Each structure is given as a SMILES string. “And” between values parts separate entries of the source, which are not always exact repeats. Identical values can stand only once. Inconclusive results are not listed. Entries that show only a call come without a potency. The source made the active and inactive calls. Calls follow the shape of the dose curve; as a rule, active = well fitted inhibition curve with a large enough effect; inconclusive = small, poorly fitted or top-dose-only effect; inactive = no such curve, though single readings can be large or run the other way.

The first assay has as its target Retinaldehyde dehydrogenase 3 (Homo sapiens) (UniProt P47895). Put plainly: qHTS for Inhibitors of the Aldehyde Dehydrogenase Family (ALDH1A3) Confirmatory screens (AID 2061311). Also: nearly all actives have a fitted effect of over 60% in size. Also: potency is read from the fitted curve at half-maximal effect. As to conditions: ALDH inhibition qHTS; series mostly up to 46 µM. (In general: qHTS replaces the single test concentration by a dilution series.)
As for `COc1ccccc1-n1c(=O)c(C(=O)NC(C)C)nc2cccnc21`, the Potency result is “inactive”.

For the compound `N#Cc1ccccc1NC(=O)Cn1cnc2onc(-c3cccc(F)c3)c2c1=O`, the Potency entry is “inactive”.

Take `O=C(Cn1c(=O)n(Cc2cccs2)c(=O)c2cccnc21)Nc1ccccc1F`: the Potency result was “inactive”.

With `COc1ccc(-c2ccccc2C(=O)NCc2ccccn2)nn1`, the Potency result was “inactive”.

On to `COc1cccc(-c2nccc3c(=O)cc(N4CCOCC4)oc23)c1`, for which the Potency result is “inactive”.

Regarding `Cc1cccc(-c2ccc(CN)cc2)c1`, the Potency result was “inactive”.

Consider `CC(=O)NC(c1ccco1)c1cc(Cl)c2ccccc2c1O` (configuration not stated), for which the Potency was 11.3 µM (active).

Consider `COc1ccccc1-c1cc2c(nc1OC)nc(CC1CC1)n2C`, for which the Potency result was “inactive”.

As for `CCCOc1ccc(C(=O)Nc2ccc(NC(=O)c3cccc(Cl)c3)cc2)cc1`, the Potency entry was “inactive”.

Turning to `O=C(C#Cc1ccccc1)NC1CCCc2c1cnn2-c1ccc(F)cc1F` (configuration not stated), the Potency result was “inactive”.

As to `CCc1ccc(O)c(C(=O)c2cnc3cc(-c4ccc(C)cc4)nn3c2)c1`, the Potency entry is “inactive”.

Consider `O=C(NCc1ccc(F)cc1)c1nc(-c2ccc(Cl)nc2)c2cnccn12`, for which the Potency entry is “inactive”.

As for `CC[C@H]1CN(C(=O)Nc2cccc(OC)c2)CC[C@H]1CC(=O)NCc1ccccc1`, the Potency result is “inactive”.

In the case of `CN(Cc1ccc(-c2ccccc2)cc1)CC1CCCCC1`, the Potency is 35.5 µM (active).

As to `COCCNC(=O)c1cc(-c2ccc(OC)cc2)nc2c1c(C)nn2-c1ccccc1`, the Potency was 25.1 µM (active).

As for `COc1ccc(C2(C(=O)NCc3ccccc3)CCOCC2)cc1`, the Potency result is “inactive”.

Consider `COc1ccccc1-c1cnc2n[nH]c(-c3ccccc3C)c2n1`, for which the Potency entry is “inactive”.

With `COCCOc1ccc(C(=O)N[C@@H]2CN(C(=O)NCc3ccccc3)CCC[C@H]2O)cc1`, the Potency entry was “inactive”.

In the case of `COc1ccc(-c2nnc3ccc(NCCc4ccccc4)nn23)nc1`, the Potency was 20 µM (active).

With `CCc1nn2c(=O)c(S(=O)(=O)Nc3cccc(F)c3)c(C)nc2s1`, the Potency entry was “inactive”.

For `O=C(CN1CCN(c2ccc(Cl)cc2)CC1)Nc1ccc(F)c(F)c1`, the Potency entry was “inactive”.

As for `CCOc1ccc(NC(=O)CN2CCN(c3ccc(Cl)cc3)CC2)cc1`, the Potency result was “inactive”.

Consider `COCCn1c(CNC(=O)c2cc([N+](=O)[O-])ccc2Cl)nc2cccnc21`, for which the Potency result was “inactive”.

Another assay has the same target. Put plainly: qHTS for Inhibitors of the Aldehyde Dehydrogenase Family (ALDH1A3) Primary screen (AID 2061315). As to conditions: ALDH inhibition qHTS; series mostly up to 56 µM.
In the case of `Cc1cccc(-c2[nH]ncc2-c2ccc(F)c(-c3cnn(CCO)c3)c2)n1`, the Potency result was “inactive”.

As to `O=C(c1ccc(/C=C/c2n[nH]c3ccccc23)cc1)N1CCNCC1`, the Potency result was “inactive”.

In the case of `C#Cc1cccc(Nc2ncnc3cc(OCCOC)c(OCCOC)cc23)c1`, the Potency result was “inactive”.

As for `[2H]C([2H])(Nc1nc(-c2ccccc2C([2H])(C([2H])([2H])[2H])C([2H])([2H])[2H])ncc1C)c1ccc(-n2ccnn2)cc1`, the Potency entry is “inactive”.

Regarding `Cc1c(NC(=O)OCC2COCCN2)cn2ncnc(Nc3ccc4c(cnn4Cc4cccc(F)c4)c3)c12` (configuration not stated), the Potency result is “inactive”.

For `CCn1c(=O)c(-c2ccc(Cl)cc2Cl)cc2cnc(Nc3ccc(N4CCNCC4)c(F)c3)nc21`, the Potency entry is “inactive”.

For `CC(C)NC(=O)COc1cccc(-c2nc(Nc3ccc4[nH]ncc4c3)c3ccccc3n2)c1`, the Potency result is “inactive”.

For the compound `Cc1c[nH]c2ncnc(N3CCC(CN)(C(=O)Nc4cccc(OC(=O)N(C)C)c4)CC3)c12`, the Potency entry is “inactive”.

In a further assay the target is Aldehyde dehydrogenase 1A1 (Homo sapiens) (UniProt P00352). Put plainly: qHTS for Inhibitors of the Aldehyde Dehydrogenase Family (ALDH1A1) Confirmatory screens (AID 2061316). Also: nearly all actives have a fitted effect of over 65% in size. Also: potency is read from the fitted curve at half-maximal effect. To be noted: ALDH inhibition qHTS; series mostly up to 47.3 µM.
For `O=C1Cc2cc(S(=O)(=O)N3CCN(c4ccc(O)cc4)CC3)ccc2N1`, the Potency was 11.3 µM (active).

`CC(=O)N1CCN(c2ccc(N)cc2)CC1`: the Potency is 25.2 µM (active).

Regarding `Cc1ccnc(NC(=S)N2CCN(c3cc(Cl)cc(Cl)c3)CC2)c1`, the Potency was 5.65 µM (active).

As to `Nc1ccccc1S(=O)(=O)Nc1cccc2cccnc12`, the Potency result was “inactive”.

System in the next assay: not listed separately
Put plainly: BET inhibitor-based combinations targeting novel dependencies in MECOM-rearranged (r) AML: OCI-AML3 cell line (AID 2202232). Also: nearly all actives have a fitted effect of over 35% in size. Also: potency is read from the fitted curve at half-maximal effect. As to conditions: CellTiter-Glo luminescence, 48 h; Potency: OCI-AML3 viability; series mostly up to 46 µM. In outline: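 A 48 hr incubation preceded viability reading by CellTiter-Glo, with 15 min room-temperature development. Dose series had 11 points; normalization used DMSO and empty wells; AUC was computed and mean-centered per line as Z-AUC.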
On the technique in general: In ATP-based viability assays light output follows the ATP content of the culture.
Regarding `C=CC(=O)Nc1cccc(Nc2nc(Nc3ccc(N4CCN(C(C)=O)CC4)cc3OC)ncc2C(F)(F)F)c1`, the Potency is 18.6 µM (active).

Consider `COc1ccc2[nH]c(S(=O)Cc3ncc(C)c(OC)c3C)nc2c1` (configuration not stated), for which the Potency result is “inactive”.

With `CC(/C=C/C(=O)NO)=C\[C@@H](C)C(=O)c1ccc(N(C)C)cc1`, the Potency was 0.662 µM (active).

As for `Cn1cc(-c2cnn3c(N)c(Br)c(C4CCCNC4)nc23)cn1` (configuration not stated), the Potency is 10.5 µM (active).

Regarding `Cc1cnc(Nc2ccc(F)cc2Cl)nc1-c1c[nH]c(C(=O)NC(CO)c2cccc(Cl)c2)c1` (configuration not stated), the Potency was 4.68 µM (active).

System in the next assay: not listed separately
The assay is described as follows: BET inhibitor-based combinations targeting novel dependencies in MECOM-rearranged (r) AML: MV-4-11 cell line (AID 2202233). Also: potency is read from the fitted curve at half-maximal effect; nearly all actives have a fitted effect of over 45% in size. To be noted: MV-4-11 AML viability, CellTiter-Glo luminescence, 48 h; series mostly up to 46 µM. In a few lines:
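Each compound is tested in an 11-point concentration series against 500 seeded cells/well for 48 hr. The luminescent viability signal is normalized to DMSO and blank wells, then reduced to AUC and a cell-line-centred Z-AUC.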
On to `C=CC(=O)Nc1cccc(Nc2nc(Nc3ccc(N4CCN(C(C)=O)CC4)cc3OC)ncc2C(F)(F)F)c1`, for which the Potency was 2950 nM (active).

Regarding `CC(/C=C/C(=O)NO)=C\[C@@H](C)C(=O)c1ccc(N(C)C)cc1`, the Potency was 417 nM (active).

With `O=C(c1ccc(/C=C/c2n[nH]c3ccccc23)cc1)N1CCNCC1`, the Potency is 132 nM (active).

As to `Cn1cc(-c2cnn3c(N)c(Br)c(C4CCCNC4)nc23)cn1` (configuration not stated), the Potency is 468 nM (active).

For `Cc1c(NC(=O)OCC2COCCN2)cn2ncnc(Nc3ccc4c(cnn4Cc4cccc(F)c4)c3)c12` (configuration not stated), the Potency is 18600 nM (active).

Turning to `Cc1c[nH]c2ncnc(N3CCC(CN)(C(=O)Nc4cccc(OC(=O)N(C)C)c4)CC3)c12`, the Potency is 1.86 µM (active) and 1.05 µM (active).

On to `Cc1cnc(Nc2ccc(F)cc2Cl)nc1-c1c[nH]c(C(=O)NC(CO)c2cccc(Cl)c2)c1` (configuration not stated), for which the Potency is 296 nM (active).

(Values after PubChem BioAssay (NCATS).)
